High-throughput results (PubChem BioAssay)
NPC1 promoter act – activates the NPC1 promoter; Huh7 NPC1 promoter luciferase reporter, 24 h; Potency, µM (top dose mostly 9.22 µM), without a hit: at the top dose activation, most hits filed as activators; 2.4% of 320,000 active; AID 485313; further: % of control where 0% means no effect; nearly all actives have a fitted effect of over 60% in size
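In 1536-well qHTS, Huh7 cells harboring an NPC1 promoter–luciferase construct received compound for 24 h; activation was quantified by luminescence following luciferase reagent addition.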
SMN2 splice up – SMN2 splice variant enhancement | HEK293 SMN2-luciferase splicing reporter, luminescence, 30-36 h | 2.8% of 210,000 active | Potency, µM (doses to about 46.1 µM), for inactives: at the top dose activity change, positive = activation, most hits filed as activators; further: % of control where 0% means no effect; nearly all actives have a fitted effect of over 55% in size
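HEK293 cells carry an SMN2 minigene-luciferase reporter in which exon 7 inclusion puts luciferase in frame. Cells were seeded at 2000 cells/well, attached for 10-12 hours, then exposed to compounds for 30-36 hours at 37C before ONE-Glo luminescence.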
Rab9 prom act – activators of Rab9 promoter. Huh7 Rab9 promoter-luciferase reporter, luminescence, 24 h. Potency, µM (series often up to 9.22 µM), without a hit: at the highest dose activation, negative = inhibition, usual class: activators. 2.8% of 320,000 active. AID 485297; further: % of control where 0% means no effect; nearly all actives have a fitted effect of over 60% in size
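Luciferase signal after 10 min detection reagent at ambient indicates Rab9 promoter upregulation; stably transfected Huh7 cells were treated 24 h with compound in DMSO at 37 °C, 5% CO2.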
ELG1 genotoxic – inducers of genotoxicity in HEK293T ELG1-luciferase cells; HEK293T ELG1-luciferase reporter, luminescence, 16 h; Potency, µM (titrated, usually from 46 µM), without a hit: at the highest dose activity change, positive = activation, most hits filed as activators; 1.3% of 330,000 active; AID 504466; further: % of control where 0% means no effect; nearly all actives have a fitted effect of over 60% in size
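DMSO vehicle served as control against compound-treated ELG1-luciferase HEK293T cells; exposure lasted 16 hr at 37 °C and 5% CO2, followed by ONE-Glo luminescence detection after 30 min.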
FLuc counter – firefly luciferase modulation, counter-screen for miR-21 project | P08659 | purified FLuc, Km substrates, luminescence inhibition | Potency, µM (series often up to 57.5 µM), for inactives: at the highest dose activity change, negative = inhibition, usual class: inhibitors | 6.9% of 360,000 active | AID 588342;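 further: plate controls were vehicle for no effect and reference inhibitor for full effect; nearly all actives have a fitted effect of over 55% in size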
Target sequence (P08659 whole entry, looked up): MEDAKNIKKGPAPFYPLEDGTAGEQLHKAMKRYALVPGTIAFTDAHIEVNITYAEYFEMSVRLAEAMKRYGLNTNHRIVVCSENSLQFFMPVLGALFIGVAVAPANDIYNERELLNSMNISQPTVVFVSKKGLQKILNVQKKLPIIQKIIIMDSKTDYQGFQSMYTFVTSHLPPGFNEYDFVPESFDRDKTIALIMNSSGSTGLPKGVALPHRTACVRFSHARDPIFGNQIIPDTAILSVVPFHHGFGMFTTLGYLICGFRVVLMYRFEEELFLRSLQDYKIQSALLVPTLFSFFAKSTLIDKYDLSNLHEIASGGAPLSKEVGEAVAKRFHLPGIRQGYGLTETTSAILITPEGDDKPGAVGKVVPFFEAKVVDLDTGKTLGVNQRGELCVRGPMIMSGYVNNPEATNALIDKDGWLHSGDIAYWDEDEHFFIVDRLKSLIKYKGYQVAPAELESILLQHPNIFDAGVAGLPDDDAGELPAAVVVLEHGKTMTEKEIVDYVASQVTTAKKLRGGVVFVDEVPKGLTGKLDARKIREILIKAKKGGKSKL
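Purified P. pyralis luciferase, 10 nM final, with Km-level 10 uM D-luciferin and 10 uM ATP in 50 mM Tris acetate pH 7.5, 10 mM Mg acetate, 0.01% Tween-20, 0.05% BSA; 6-point qHTS titration about 60 µM downward; luminescence read.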
Starred values were filed as active, the others as inactive; u = inconclusive; x = no result given. Most compounds without a hit are left out; they make up all but 7.4% or so of the library. The call rests on the fitted dose curve; in most records, active means well fitted curve in the direction sought with a large enough effect; inconclusive means small, poorly fitted or top-dose-only effect, or another doubt; inactive means no such curve, though single readings can be large; an effect the other way counts as inactive or inconclusive. Potency means the concentration at half of the fitted maximal effect.

SMILES	NPC1 promoter act	SMN2 splice up	Rab9 prom act	ELG1 genotoxic	FLuc counter
O=C(CCc1ccccc1)NCC1(c2ccccc2)CCCC1	-3%	x	3%	-4%	-2%
O=C(Nc1ccc(C(=O)N2CCC(N3CCCC3)CC2)cc1)c1ccc(Br)o1	-2%	x	-1%	1%	6%
CC(=O)COc1ccc2c3c(c(=O)oc2c1C)CCCCC3	u	u	u	7.3µM*	-18%
CCC(Oc1ccccc1)C(=O)Nc1nc2ccccc2[nH]1 (stereo not given)	17%	8%	15%	26%	u
Nc1ccc(C(=O)N2N=C(c3ccccc3)CC2(O)C(F)(F)F)cc1 (stereo not given)	15%	x	2%	0%	12µM*
COCCN=C1NN=C(c2ccc(NC(C)=O)cc2)CS1	4%	11%	12%	-6%	-14%
COc1ccccc1C(=O)Nc1cc2ccccc2oc1=O	5.6µM*	u	4µM*	2.8µM*	u
O=S(=O)(c1ccccc1)N1CCC2(CCCN(Cc3ccncc3)C2)CC1	x	-13%	x	x	x
C/C(=N\Nc1ncc(Cl)cc1Cl)c1ccccn1	0%	-88%	-13%	u	0.17µM*
COCCCN=C1NN=C(c2cc(C)n(-c3ccccc3F)c2C)CS1	u	16%	0.32µM*	-9%	2.4µM*
Cc1ccc(C(=O)Nc2ccccc2C(=O)NC(Cc2ccccc2)C(=O)O)cc1 (stereo not given)	14%	13%	24%	13%	11µM*
COc1ccc2oc(C(=O)NCC3CCCO3)c(C)c2c1 (stereo not given)	u	x	4µM*	u	13µM*
COc1ccc(Nc2oc(-c3ccc(Cl)cc3)nc2C#N)cc1	u	14µM*	u	u	2.7µM*
Cc1cc(C(=O)Nc2ccc3c(c2)OCCO3)co1	3.2µM*	x	4.5µM*	u	3.4µM*
COc1cc(OC)c2c(=O)c(-c3ccccc3)coc2c1	x	11µM*	x	x	x
O=C(c1ccccc1)N1CCc2ccccc21	-2%	-9%	12%	0%	1%
CCOC(=O)c1ccc(NC(=O)Cn2nc(SC)c(S(=O)(=O)c3ccc(Cl)cc3)c2N)cc1	x	-73%	x	x	6%
CC(C)N(Cc1ccccc1)S(=O)(=O)c1ccc(N2CCCCS2(=O)=O)cc1	x	x	x	x	-1%
COc1ccccc1NC(=O)COC(=O)c1cc2c(s1)CCC2	-3%	x	3%	0%	8.5µM*
CCn1cc(S(=O)(=O)NCCc2ccccc2OC)cn1	-5%	x	3%	0%	-3%
COc1ccc(-c2csc(Nc3ncccc3C)n2)cc1	1.8µM*	2.2µM*	1.6µM*	u	5.4µM*
CCCn1c(N)c(N(CCOC)C(=O)CCC2CCCCC2)c(=O)[nH]c1=O	0%	x	-6%	-1%	4%
O=C(Nc1ccc2c(c1)CCC2)c1cccs1	2µM*	x	1.6µM*	u	6.7µM*
CCOc1cccc(C(=O)Nc2cc(C)c(O)c(-c3nc4ncccc4o3)c2)c1	x	6%	x	x	u
O=C1CCC/C1=C/Nc1ccc2c(c1)OCO2	10%	u	u	8%	17µM*
SMILES	NPC1 promoter act	SMN2 splice up	Rab9 prom act	ELG1 genotoxic	FLuc counter
CC(NC(=O)C1CCN(S(=O)(=O)c2ccc(F)cc2)CC1)c1ccccc1 (stereo not given)	x	-14%	x	x	-4%
CCC(O)C1CCN(C(=O)c2cc(COc3ccc(F)cc3F)on2)CC1 (stereo not given)	-4%	x	0%	2%	3%
CNc1ccc(O)cc1	x	8%	x	x	x
O=C(Nc1ccc2nc(-c3ccccc3)oc2c1)c1ccco1	u	u	3.2µM*	u	21µM*
COc1cccc(C(=O)NCC(=O)OCC(=O)NC2CCCCC2)c1	x	x	x	4%	x
COC(=O)C(C)Nc1cccc(Br)c1 (stereo not given)	-1%	x	-1%	0%	1%
O=C(Nc1ccc(O)cc1)/C(=C\C=C\c1ccccc1)NC(=O)c1ccccc1	-3%	x	2%	-9%	9.5µM*
Cc1ccccc1NC1=CC(=O)CC(C)(C)C1	-4%	0%	11%	-2%	-2%
Cn1c(SCC(=O)N2CCCC2=O)nc2ccccc2c1=O	x	x	x	1%	x
COc1ccccc1OCCNC(=O)Cc1ccc(S(=O)(=O)N2CCOCC2)s1	-5%	x	-9%	3%	4%
O=C(Nc1ccc(C(=O)N2CCN(c3ccccc3)CC2)cc1)C1=CSCCO1	0%	x	-9%	-2%	-2%
COc1ccccc1CNCCS(=O)(=O)NN1CCOCC1	x	x	x	-2%	x
Cc1cc(C)nc(NC(=O)CSc2nc3ccccc3s2)n1	u	6%	3.2µM*	5.8µM*	12µM*
Cc1ccc(C)c(NC(=O)c2cc(S(=O)(=O)N3CCCc4ccccc43)ccc2F)c1	x	x	x	x	5%
CSCCC(NC(=O)c1ccco1)C(=O)N1CCCC(C(F)(F)F)C1 (stereo not given)	0%	x	-10%	-3%	3%
CCCn1nc(NC(=O)c2cccs2)c2cc3cc(C)ccc3nc21	6%	x	-1%	-3%	6.7µM*
Cc1ccc(N=Nc2c(C)[nH]n(C(N)=S)c2=O)cc1C	3.5µM*	10µM*	3.5µM*	u	3.8µM*
CC(=O)Nc1ccc(NC(=O)Nc2ccc(C)c(C)c2)cc1	-1%	7%	15%	u	-2%
Cc1ccccc1C(=O)O/N=C(\N)Cc1cccs1	u	x	u	u	12µM*
CC1=Nc2cccc([N+](=O)[O-])c2NC(=O)C1	-2%	-10%	-4%	20%	5%
COc1ccc(-c2cn(CC3CCCCC3)nn2)cc1	4µM*	x	2.8µM*	u	u
Cc1cccc(C)c1NC(=O)CN1CCN(C(=O)CNC(=O)c2ccc(N3CCCC3=O)cc2)CC1	-3%	x	-3%	1%	-1%
COc1ccccc1N1CCN(/N=C/C=C\c2ccco2)CC1	1.1µM*	13µM*	2µM*	u	4.8µM*
COc1ccccc1NC(=O)C(C)OC(=O)CCSc1ccc(F)cc1 (stereo not given)	-1%	x	-10%	-1%	4%
CC(=O)Nc1cccc(NC(=O)Nc2ccc(F)cc2F)c1	-1%	71%	1%	4%	u
Cc1cccc(C)c1NC(=O)COC(=O)c1ccc2c(c1)OCO2	-2%	4%	-4%	12%	0%
CSc1nc2ccc(NC(=O)c3ccc(=O)n(C)n3)cc2s1	28%	-17%	u	22%	17µM*
Brc1ccc(CNc2ccc3ncccc3c2)cc1	u	x	27%	u	11µM*
Cc1ccc2sc(NC(=O)c3cccc(N4C(=O)CCC4=O)c3)nc2c1C	17%	x	11%	2%	1.9µM*
Oc1ccccc1/C=C/c1noc(-c2ccccc2O)n1	u	u	14%	5.8µM*	1.9µM*
